Laboratory results reported in PubChem BioAssay (NCI).
This is part of a sample that, as a whole, favours compounds with a hit. Of some 79,000 tested, about 15% had one in any assay. Active and inactive are the calls of the source. Rule as the data show it: active = growth inhibition above about 70%; inactive = the rest.

What was measured:
[1] = NCI Yeast Anticancer Drug Screen. Data for the rad50 strain (AID 155);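 also: 0% = growth of vehicle-only cultures of the same strain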; conditions: S. cerevisiae rad50 strain growth inhibition, stronger effect = higher value
Procedure, shortened: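 A DNA repair-deficient yeast mutant serves as the test organism; compound-induced growth inhibition is calculated against vehicle-treated cells.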

[2] = NCI Yeast Anticancer Drug Screen. Data for the mec2-1 strain (AID 157); conditions: S. cerevisiae mec2-1 strain, stronger effect = higher value
Procedure, shortened: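 Mutant yeast (mec2-1) grown with compound; growth inhibition relative to vehicle control reported.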

[3] = NCI Yeast Anticancer Drug Screen. Data for the sgs1 mgt1 strain (AID 161);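 also: 0% = growth of cultures given vehicle only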; conditions: S. cerevisiae sgs1 mgt1 strain, stronger effect = higher value
Procedure, shortened: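 Percent growth inhibition was derived by comparing compound-exposed mutant yeast with vehicle-exposed cultures. The strain carries alterations in DNA damage repair.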

[4] = NCI Yeast Anticancer Drug Screen. Data for the cln2 rad14 strain (AID 165);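 also: 0% = growth equal to vehicle treated cultures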; conditions: S. cerevisiae cln2 rad14 strain, stronger effect = higher value
Procedure, shortened: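 Readout is yeast growth inhibition versus vehicle-treated controls, using a strain with cln2 and rad14 alterations exposed to compound.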

[5] = NCI Yeast Anticancer Drug Screen. Data for the bub3 strain (AID 167); conditions: S. cerevisiae bub3 mutant strain, stronger effect = higher value
Procedure, shortened: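 Inhibition values come from growth of compound-treated mutant yeast normalised to vehicle-treated controls.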

[6] = NCI Yeast Anticancer Drug Screen. Data for the mlh1 rad18 strain (AID 175); conditions: S. cerevisiae mlh1 rad18 strain growth inhibition, stronger effect = higher value
Procedure, shortened: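 Genetically defined yeast (DNA repair-deficient) exposed to compounds; growth inhibition determined relative to vehicle.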

[7] = at 5.0 µM (retest, dose inferred, filed as 0.5)
[8] = at 50.0 µM (retest, dose inferred, filed as 5.0)

Measured: growth inhibition

N#CCc1nc2c(s1)C(=O)c1ccccc1C2=O
active: [1]; [8] 99% | [1]; at 50.0 µM 71.4% | [2]; [8] 100% | [2]; at 50.0 µM 82.5% | [3]; [8] 100% | [4]; [8] 98% | [5]; [8] 99% | [5]; at 50.0 µM 87.2% | [6]; [8] 99%
inactive: [1]; [7] 52% | [2]; [7] 48% | [3]; [7] 47% | [3]; at 50.0 µM 41.8% | [4]; [7] 30% | [4]; at 50.0 µM 35.2% | [5]; [7] 55% | [6]; [7] 67% | [6]; at 50.0 µM 68.7%

CN(C)/N=C\C1CC=CCC1 (configuration not stated)
inactive: [1]; [7] -148% | [1]; [8] -148% | [1]; at 50.0 µM 25.2% | [2]; [7] -46% | [2]; [8] -51% | [2]; at 50.0 µM 5.35% | [3]; [7] -58% | [3]; [8] -61% | [3]; at 50.0 µM 30.9% | [4]; [7] -58% | [4]; [8] -70% | [5]; [7] -71% | [5]; [8] -80% | [5]; at 50.0 µM 21.8% | [6]; [7] -141% | [6]; [8] -120% | [6]; at 50.0 µM 38%
active: [4]; at 50.0 µM 82.9%

Nc1ncnc2c1c(-c1ccccc1)cn2-c1ccc(I)cc1
inactive: [1]; [7] 54% | [1]; [8] -2% | [1]; at 50.0 µM 33.4% | [2]; [7] 23% | [2]; [8] 0% | [3]; [7] 65% | [3]; [8] -3% | [3]; at 50.0 µM 41.1% | [4]; [7] 24% | [4]; [8] -2% | [5]; [7] 32% | [5]; [8] 0% | [6]; [7] 26% | [6]; [8] -2% | [6]; at 50.0 µM 47.9%
active: [2]; at 50.0 µM 75.2% | [4]; at 50.0 µM 94.2% | [5]; at 50.0 µM 97.3%

C=CC1(C)CCC2C(=CCC3C(C)(COC4OC(CO)C(O)C(O)C4O)C(O)CCC23C)C1 (configuration not stated)
active: [1]; [8] 99% | [1]; at 50.0 µM 93.2% | [2]; [8] 99% | [2]; at 50.0 µM 93.9% | [3]; at 50.0 µM 93.8% | [4]; [8] 70% | [4]; at 50.0 µM 91.5% | [5]; [8] 92% | [5]; at 50.0 µM 93.6% | [6]; [8] 99% | [6]; at 50.0 µM 92.8%
inactive: [1]; [7] -4% | [2]; [7] -1% | [3]; [7] -3% | [3]; [8] 43% | [4]; [7] -1% | [5]; [7] 18% | [6]; [7] -3%

O=[N+]([O-])c1ccc(/C=N/O)o1
inactive: [1]; [7] 20% | [2]; [7] 6% | [3]; [7] 5% | [4]; [7] 49% | [5]; [7] 13% | [6]; [7] 44%
active: [1]; [8] 98% | [1]; at 50.0 µM 98.2% | [2]; [8] 99% | [2]; at 50.0 µM 99.5% | [3]; [8] 99% | [3]; at 50.0 µM 99.2% | [4]; [8] 98% | [4]; at 50.0 µM 89% | [5]; [8] 99% | [5]; at 50.0 µM 99.6% | [6]; [8] 99% | [6]; at 50.0 µM 99%

N#C/C(=C/c1ccc([N+](=O)[O-])o1)c1ccccc1
active: [1]; at 50.0 µM 75.8%
inactive: [1]; [7] -6% | [1]; [8] -7% | [2]; [7] -19% | [2]; [8] -7% | [2]; at 50.0 µM -20.1% | [3]; [7] -6% | [3]; [8] -1% | [3]; at 50.0 µM 27.9% | [4]; [7] 12% | [4]; [8] 23% | [4]; at 50.0 µM 32.8% | [5]; [7] -4% | [5]; [8] -2% | [5]; at 50.0 µM -13.7% | [6]; [7] -21% | [6]; [8] 21% | [6]; at 50.0 µM 5.9%

O=C(O)CCC(=O)NCCNC(=O)CC(=O)O
inactive: [1]; [7] -152% | [1]; [8] -162% | [1]; at 50.0 µM 10.7% | [2]; [7] -52% | [2]; [8] -51% | [2]; at 50.0 µM -14.8% | [3]; [7] -57% | [3]; [8] -63% | [3]; at 50.0 µM 43% | [4]; [7] -52% | [4]; [8] -48% | [4]; at 50.0 µM 36.3% | [5]; [7] -68% | [5]; [8] -79% | [5]; at 50.0 µM -1.55% | [6]; [7] -116% | [6]; [8] -107% | [6]; at 50.0 µM 9%

CCc1ccc(C(=O)O)c2ccccc12
active: [1]; [8] 81% | [3]; [8] 72% | [6]; [8] 85%
inactive: [1]; [7] -8% | [1]; at 50.0 µM 68.1% | [2]; [7] 8% | [2]; [8] 48% | [2]; at 50.0 µM 24.9% | [3]; [7] -2% | [3]; at 50.0 µM 35.1% | [4]; [7] 8% | [4]; [8] 69% | [4]; at 50.0 µM 51.6% | [5]; [7] -6% | [5]; [8] 62% | [5]; at 50.0 µM 8.4% | [6]; [7] -1% | [6]; at 50.0 µM 51.6%

COC(=O)/C(=N\NC(=O)c1ccccc1O)C(C#N)c1ccc(Cl)cc1 (configuration not stated)
inactive: [1]; [7] -4% | [1]; [8] 44% | [1]; at 50.0 µM 62.1% | [2]; [7] -1% | [2]; [8] 65% | [2]; at 50.0 µM 54.8% | [3]; [7] 13% | [3]; at 50.0 µM 68% | [4]; [7] -7% | [4]; [8] 42% | [4]; at 50.0 µM 43.4% | [5]; [7] -3% | [6]; [7] 0% | [6]; [8] 60%
active: [3]; [8] 73% | [5]; [8] 79% | [5]; at 50.0 µM 71.8% | [6]; at 50.0 µM 70.6%
